Bioassay records from PubChem.
AmpC inh detg: qHTS Inhibitors of AmpC Beta-Lactamase (assay with detergent). AmpC hydrolysis of nitrocefin, absorbance 480 nm, 0.01% Triton. Potency, µM (top dose mostly 114 µM), for inactives: at the highest dose activity change, negative = inhibition, hits mostly inhibitors. AID 485294, 2010. 370,000 compounds, 0.041% hits;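 also: 0% = no-compound wells and -100% = no-enzyme wells; nearly all actives have a fitted effect of over 25% in size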
Target sequence (P00811 whole entry, looked up): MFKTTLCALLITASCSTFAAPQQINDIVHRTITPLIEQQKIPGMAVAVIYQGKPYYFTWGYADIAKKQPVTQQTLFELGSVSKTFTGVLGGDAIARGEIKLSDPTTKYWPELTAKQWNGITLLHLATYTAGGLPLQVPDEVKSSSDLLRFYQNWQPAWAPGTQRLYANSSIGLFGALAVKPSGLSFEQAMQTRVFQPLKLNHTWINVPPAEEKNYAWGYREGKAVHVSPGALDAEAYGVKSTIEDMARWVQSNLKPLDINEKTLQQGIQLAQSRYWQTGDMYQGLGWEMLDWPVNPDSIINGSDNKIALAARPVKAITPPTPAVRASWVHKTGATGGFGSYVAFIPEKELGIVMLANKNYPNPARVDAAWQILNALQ
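AmpC (5.3 nM in the dispensed reagent) in 20 mM phosphate pH 7.0 with 0.01% (detergent screen) or 0.0001% Triton X-100 was preincubated with compounds for 15 min at room temperature. Nitrocefin was then added from an 800 uM solution, and hydrolysis was followed at 480 nm.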
TbPYK inhibitor: qHTS of Trypanosoma Brucei Inhibitors. pyruvate kinase (Trypanosoma brucei), Q57TT1. TbPYK enzyme, Kinase-Glo Plus ATP luminescence, 45 min. Potency, µM (titrated, usually from 76.8 µM), without a hit: at the top dose activity, negative = inhibition, hits mostly inhibitors. 410,000 compounds, 0.12% hits; also: % is scaled to controls: 0 for no effect and ±100 for the full control effect; nearly all actives have a fitted effect of over 50% in size
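Enzyme and substrate buffer are dispensed first and compound is pin-transferred. ADP at 130 uM final then starts the reaction, which runs 45 min at room temperature. Detection reagent is added for 10 min before luminescence is imaged.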
RE007 growth inh: qHTS Assay for Inhibitors of the HIV-1 protein Vpr; 360,000 compounds, 0.21% hits; S. pombe RE007 Vpr strain, BacTiter-Glo ATP luminescence, 24 h; Potency, µM (top dose mostly 92.2 µM), for inactives: at the highest dose activity change, negative = less growth, actives largely listed as inhibitors; active = well fitted falling curve with a large enough effect; inconclusive = small, poorly fitted or top-dose-only effect; inactive = no such curve, though single readings can be large or run the other way; also: % is scaled to controls: 0 for no effect and ±100 for the full control effect; nearly all actives have a fitted effect of over 50% in size
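Fission yeast RE007 carrying one integrated HIV-1 vpr copy, seeded at OD 0.01 in PMG+AL medium with 23 nL pinned compound. Grown 24 h at 30 degrees; viability read by BacTiter-Glo luminescence after 5 min.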
Sm TGR block: qHTS Assay for the Inhibitors of Schistosoma Mansoni Peroxiredoxins; purified TGR, DTNB reduction, TNB absorbance 405 nm; 360,000 compounds, 3% hits; Potency, µM (doses to about 114 µM), inactives show at the highest dose activity change, negative = inhibition, usual class: inhibitors; also: % is scaled to controls: 0 for no effect and ±100 for the full control effect; nearly all actives have a fitted effect of over 60% in size
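TGR 20 nM + NADPH 100 uM (dispensed conc.), cpd preinc 15 min RT; start with NADPH (500 uM addition) then DTNB (15 mM addition). Kinetic TNB absorbance, 405 nm filter. Four-parameter Hill fit across titration.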
SARS PLP yeast: qHTS of Yeast-based Assay for SARS-CoV PLP; S. cerevisiae expressing SARS-CoV PLpro, growth rescue; Potency, µM (highest dose often 32.9 µM), without a hit: top-dose activity, positive = growth rescue, actives largely listed as activators; 330,000 compounds, 0.19% hits; AID 485353, 2010; calls by dose curve; also: 0% is about no effect; nearly all actives have a fitted effect of over 55% in size
AmpC no deterg: qHTS Inhibitors of AmpC Beta-Lactamase (assay without detergent). AmpC nitrocefin hydrolysis, absorbance 480 nm, 0.0001% Triton. 330,000 compounds, 0.52% hits. AID 485341, 2010. Potency, µM (series often up to 57.1 µM), inactives show at the top dose activity change, negative = inhibition, usual class: inhibitors;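 also: plate controls were no compound for no effect and no enzyme for full effect; nearly all actives have a fitted effect of over 20% in size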
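AmpC (5.3 nM in the dispensed reagent) in 20 mM phosphate pH 7.0 with 0.01% (detergent screen) or 0.0001% Triton X-100 was preincubated with compounds for 15 min at room temperature. Nitrocefin was then added from an 800 uM solution, and hydrolysis was followed at 480 nm.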
* = called active by the depositor; ? = inconclusive; · = no result shown; ! = a repeat was not active; [ ] = remark or other dose. Sampled rows, rich in hits. Any-hit rate of the full collection: about 3.3%. Unless noted, calls follow the shape of the dose curve; as a rule, active = well fitted curve in the direction sought with a large enough effect; inconclusive = small, poorly fitted or top-dose-only effect, or another doubt; inactive = no such curve, though single readings can be large; an effect the other way counts as inactive or inconclusive. Potency is read from the fitted curve at half-maximal effect.

SMILES	AmpC inh detg	TbPYK inhibitor	RE007 growth inh	Sm TGR block	SARS PLP yeast	AmpC no deterg
Cc1cc(NC(=O)CN(C)S(=O)(=O)c2ccc(-c3ccc(=O)[nH]n3)s2)ccc1Br	?	2.7%	24.4%	-1.4%	-3.6%	-44.4%
O=C(CSc1nnc(C2COc3ccccc3O2)o1)NC1CCCCC1 (stereo not given)	-4.9%	-2.0%	-11.1%	5.2%	3.8%	39.8µM*
CN(C)c1cccc(C(=O)OCc2cc(=O)oc3cc(O)ccc23)c1	-1.7%	5.6%	12.0%	-3.5%	-6.0%	17.8µM*
CC(=O)N1CCc2c(sc3c2c(=O)n(-c2ccccc2)c(=O)n3CC(=O)c2ccc(Cl)cc2)C1	20.5%	3.9%	·	-3.4%	·	·
Cc1ccc(-c2cc(C(=O)Nc3ccc(S(=O)(=O)Nc4cc(C)on4)cc3)c3ccccc3n2)c(C)c1	?	-6.0%	10.4%	8.4%	6.7%	10µM*
CCC(=O)NC(=S)Nc1cccc(NC(=O)c2ccco2)c1	-4.0%	4.8%	3.6%	-27.1%	-0.8%	-23.0%
O=c1c2cc(F)ccc2sn1-c1ccc(F)cc1	0.0%	8.91µM*	11.2µM*	-22.6%	-2.6%	-26.3%
O=C(CSc1cccc[n+]1[O-])c1cc2ccccc2o1	7.3%	-12.3%	8.91µM*	17.2%[11.4 µM]	-32.3%	-14.5%
Cc1ccc2c(=O)cc(C(=O)Nc3nnc(CC(C)C)s3)oc2c1C	15.2%	3.4%	·	11.3%	·	·
CCOC(=O)c1c(-c2ccccc2)csc1NC(=O)c1nc(S(=O)(=O)CC)ncc1Cl	12.8%	0.0%	·	2µM*	·	·
COCCn1c(=NC(=O)CCS(=O)(=O)c2ccccc2)sc2cc(C)ccc21	-8.1%	0.4%	-4.8%	35.5µM*	-1.4%	-14.0%
Brc1cccc(-c2cnn3c(-c4ccccc4)cc(-c4ccccc4)nc23)c1	11.5%	-8.7%	·	-3.1%	·	·
CC(NC(=O)c1cnc2n(c1=O)CCS2)c1ccccc1 (stereo not given)	?	-3.7%	-15.4%	-18.9%	2.6%	-7.3%
CC(=O)Nc1cccc(NC(=O)CSc2ccc(-c3cccnc3)nn2)c1	-11.0%	-0.2%	30.8%	6.5%	5.0%	-15.8%
CCN(CC)c1ccc(/C=C2/SC(=O)N(C(C)C)C2=O)o1	-14.3%	?	?	11.2µM*	-88.5%	-23.8%
COc1ccc(C(=O)/C=C/C(=O)N(CC(=O)NCCC(C)C)Cc2cccs2)c(O)c1	0.8%	?	0.7%	2.82µM*	-1.1%	55.7%
COc1ccc(S(=O)(=O)NCCc2cn3cccc(C)c3n2)cc1OC	?	3.5%	-4.4%	5.1%	-5.7%	10µM*
Cc1nc(C)c(-c2csc(Nc3ccc(S(N)(=O)=O)cc3)n2)s1	-2.1%	5.1%	1.0%	-21.2%	-0.9%	-32.1%
CCOC(=O)c1ccc(NC(=O)c2nc(S(=O)(=O)Cc3ccccc3)ncc2Cl)cc1	-13.9%	5.4%	-1.6%	8.91µM*	1.2%	-25.6%
Nc1c(N(Cc2ccco2)C(=O)c2ccc(Br)cc2)c(=O)[nH]c(=O)n1Cc1ccccc1	-1.4%	0.1%	2.5%	35.5µM*	-4.9%	-27.7%
COc1ccc(NS(=O)(=O)c2ccc(N3CCOCC3)c(NC(=O)C(C)C)c2)cc1	0.9%	0.3%	-10.8%	22.5%	2.4%	-14.1%
CCN1C(=O)[C@H]2[C@@H](c3ccc(-c4ccc(F)cc4)c(OC)c3)N[C@@](CC(C)C)(C(=O)OC)[C@H]2C1=O	-1.9%	·	·	39.8µM*	-1.9%	143.8%
CC(C)Cn1c(N)c(C(=O)CCl)c(=O)n(C)c1=O	-10.1%	11.9%	-6.0%	20µM*	-8.9%	-13.6%
Cc1cc(C)cc(NC(=O)c2cc(C)n(Cc3cccs3)c2C)c1	-11.3%	0.2%	4.1%	39.8µM*	-0.1%	-46.0%
